Test results published in ChEMBL document CHEMBL4513216, “Probing the Open Global Health Chemical Diversity Library for Multistage-Active Starting Points for Next-Generation Antimalarials” (ACS Infect Dis, 2020).
In all, about 69,000 compounds went through this assay and about 8,600 (12%) showed an effect of 50% or more. The sample as a whole holds a higher share of strong results than the screen did.

Each compound was assayed on Plasmodium berghei (assay: Screen against P. berghei liver stage (PbLuc), transformed with Luciferase, at 10uM). Conditions: tested at 10 uM.
Format: functional, HepG2
CCS(=O)(=O)N1CCc2nc(C3CCN(C(=O)C4CC4)C3)nc(O)c2C1 (stereo not given) was tested, and the INHIBITION was 30.4%. O=C(c1n[nH]cc1Br)N1CCOCC1 gave an INHIBITION of 33.3%. c1cc(CNc2ncc(-c3cnccn3)c([C@@H]3CCCO3)n2)ccn1 showed an INHIBITION of 5.34%. COCCN1C(=O)CO[C@H]2CN(Cc3cccc(OC)c3F)C[C@@H]21 was tested, and the INHIBITION was 27.8%. Work on Cc1ncsc1C(=O)Nc1cccc(OCC(F)F)n1 yielded an INHIBITION of 17.4%. For COc1ccc(C(C(=O)O)N(C)Cc2c(C)nn(C)c2C)c(C)c1 (stereo not given), the INHIBITION was 26.9%. Compound CC(=O)c1c(C)nn(CC(=O)N2CCCC2c2ccc(C(N)=O)s2)c1C (stereo not given) has an INHIBITION of 65.7%. For Cc1cccc(OCCNC(=O)CN2CCc3cncnc3C2)c1, the INHIBITION was 22.3%. CCCNC(=O)NC(C)c1ccccn1 (stereo not given) was tested, and the INHIBITION was 21.2%. For Cc1cc(NCc2csc(C)n2)no1, the INHIBITION was 29.4%. Work on Cc1ccc(NC2CCN(C(=O)c3cscn3)CC2)nn1 yielded an INHIBITION of -77.1%. For O=C(c1ccco1)N1CC[C@H]2[C@H]1CCN2S(=O)(=O)C1CC1, the INHIBITION was 58.7%. Work on Cn1ccnc1CN1CCc2ncnc(N3CCCC3)c2CC1 yielded an INHIBITION of -78.5%. Compound CC(=O)N[C@@H]1CN(C(=O)Cc2coc3cc(C)ccc23)C[C@H]1O has an INHIBITION of -5.8%. Work on O=C(CCNC(=O)c1ccoc1)Nc1cccc(F)c1 yielded an INHIBITION of -4.82%. Cc1ccc(C(=O)NC2CCN(Cc3nc(CC(C)C)no3)CC2)s1 was tested, and the INHIBITION was 18.6%. CN(C)S(=O)(=O)c1ccc(CN2CCCC2c2ccsc2)o1 (stereo not given) gave an INHIBITION of -0.96%. For COc1ccc(C(C(=O)O)N(C)Cc2ccon2)cc1Cl (stereo not given), the INHIBITION was -23.5%. With NC(CNS(=O)(=O)Cc1cccc2cccnc12)c1ccccc1 (stereo not given) the INHIBITION was 29%. CC(=O)Nc1nc(C2CCCN(C(=O)CN(C)C)C2)cs1 (stereo not given) gave an INHIBITION of 8.72%. Compound Fc1ccccc1-c1noc2c1CN(CC1CC1)CC2 has an INHIBITION of 55.4%. For CC1CC(=O)c2cnc3nc(N4CCOCC4)[nH]c(=O)c3c2C1 (stereo not given), the INHIBITION was 22%. Work on CC(C)c1nc(C2CCCN(C(=O)Cn3ccccc3=O)C2)no1 (stereo not given) yielded an INHIBITION of -7.31%. For COc1ccc(N2CCN(C(=O)c3cc(=O)c(OC)c[nH]3)CC2)cc1, the INHIBITION was -13.8%. In the case of CN(CC(=O)N1CCCC1c1cnn(C)c1)Cc1ccccc1 (stereo not given), the INHIBITION is reported as -25.8%. Compound Cc1oc(-c2ccco2)nc1CN1CCc2cncnc2C1 has an INHIBITION of 45.4%. NCC1CCN(c2cnn(CCCn3cccn3)c(=O)c2)CC1 showed an INHIBITION of 61%. In the case of O=C(CO)N1C[C@H]2CN(Cc3cccc(F)c3)C(=O)[C@H]2C1, the INHIBITION is reported as 40.4%. CC(C)CCNC(=O)c1ccc(-n2cnc3ccccc3c2=O)cc1 gave an INHIBITION of 26.8%. Cc1cc(CC(C)Nc2nc(-c3cccnc3)nc3c2CNC3)[nH]n1 (stereo not given) gave an INHIBITION of 47.4%. In the case of COc1cc(C(=O)N2CCCC(n3cncn3)C2)ccc1C (stereo not given), the INHIBITION is reported as -16%. Compound Cc1ccc2c(c1)C1(CCNCC1)CC2OCC1CC1 (stereo not given) has an INHIBITION of -26.5%. Work on O=C1NCCCCC1NCc1csc(-c2ccccn2)n1 (stereo not given) yielded an INHIBITION of 8.07%. Compound COc1ccc(NC(C)=O)c(N2CCN(C(C)=O)CC2)n1 has an INHIBITION of 80.1%. In the case of CSCC[C@H](N)C(=O)N1CC(Oc2ccccc2C)C1, the INHIBITION is reported as -13.5%. Compound CCCN1CCC(Cc2noc(-c3cc4cccnc4nc3C)n2)CC1 has an INHIBITION of 12.9%. For O=C1[C@@H]2CC[C@@H](CN(Cc3ccccc3OC(F)F)C2)N1CC1CC1, the INHIBITION was 18.5%. Work on O=C1CCC(=O)N1Cc1ccc(C(=O)N2CCCC2c2cccs2)cc1 (stereo not given) yielded an INHIBITION of -21.9%. With CO[C@@H]1CCN(Cc2cccs2)[C@@H]2CN(Cc3ccncc3)C[C@@H]21 the INHIBITION was 46.4%. Cc1nn2cccnc2c1C(=O)NCc1ccccc1OCC1CC1 gave an INHIBITION of 18.3%. Compound CCN1CC2(CCOCC2)c2cc(NS(=O)(=O)CC)ccc21 has an INHIBITION of 38.5%. Work on CCc1nnc(C2Cc3ccccc3CN2Cc2cc(C)no2)o1 (stereo not given) yielded an INHIBITION of 58.1%. Cc1nn(C)c2cnn(Cc3ccc(C(=O)N4CCN(C)CC4)o3)c12 showed an INHIBITION of 65.6%. Cc1nc(C)n(Cc2cccc(NC3CCN(C)C3=O)c2)n1 (stereo not given) was tested, and the INHIBITION was -41.6%. O=C(NC1CC2(CCN(CCO)CC2)c2ccccc21)c1ccncc1 (stereo not given) showed an INHIBITION of 49.7%. COc1cccc(OC)c1OCCn1c(C)c(C)oc1=O showed an INHIBITION of 22.5%. In the case of CNc1nc(CNC(=O)Nc2ccc(SC)c(F)c2)cs1, the INHIBITION is reported as -4.35%. For Cc1cccnc1CN1CCN(C(=O)[C@@]23CNC[C@@H]2CN(C)C3)CC1, the INHIBITION was 41.5%. Cc1cccc(-c2noc(CN3CC(n4cccn4)C3)n2)c1 gave an INHIBITION of 14.1%. CS(=O)(=O)N1CCOCC2(CCN(c3ccccn3)C2)C1 (stereo not given) showed an INHIBITION of 5.96%. O=C(Cn1ccnc1)N1C[C@@H]2CC[C@H](Oc3ccccc3Cl)[C@@H]2C1 gave an INHIBITION of 53.5%. Cc1nc(-c2cnn(C)c2)nc2c1CN(C(=O)c1ccc[nH]1)CC2 was tested, and the INHIBITION was 57.1%. In the case of CC(=O)Nc1ccc(SCC(O)COCc2ccc3c(c2)OCO3)cc1 (stereo not given), the INHIBITION is reported as 25.8%. NC(=O)C1CN(C(=O)Nc2cc(Cl)cc(Cl)c2)CCO1 (stereo not given) gave an INHIBITION of 88.4%. With Cc1nnc(CCNC2CCN(c3ncnc4c(C)csc34)CC2)s1 the INHIBITION was 61.8%. For c1csc(-c2nc(CN3CCOC(Cn4cncn4)C3)cs2)c1 (stereo not given), the INHIBITION was 40.9%. For CN(CCC(=O)N1CCc2sccc2C1)Cc1ccc2c(c1)OCCO2, the INHIBITION was -7.35%. Work on CN(Cc1ccco1)[C@@H]1CN(Cc2nccs2)C[C@@H]2CCCO[C@@H]21 yielded an INHIBITION of 44.3%. C[C@H](O)c1cnn(-c2ccccc2)c1 showed an INHIBITION of -13.1%. With CC1=C(C(=O)N(C)Cc2noc3c2CCCC3)C(C)NC(=O)N1 (stereo not given) the INHIBITION was 11.8%. With CN(CCO)CC1COCCN1C(=O)C1CCCCC1 (stereo not given) the INHIBITION was 40.7%. In the case of Cc1nc(C2CCCN2CC(=O)N2CCc3ccccc32)no1 (stereo not given), the INHIBITION is reported as 46.2%. For CCc1ccc2nc(C)cc(C(=O)N[C@@H]3C[C@@H](CO)N(C)C3)c2c1, the INHIBITION was 22.1%. CC(C)Nc1nc(O)cc(C2CC(=O)N(C3CCCCC3)C2)n1 (stereo not given) showed an INHIBITION of -23.245%. For COc1ccc(CNC(C)c2cnc3cc(C)nn3c2C)cc1 (stereo not given), the INHIBITION was 28.4%. With CCOCCN1CCC(c2cncc(C)n2)CC1 the INHIBITION was 10.155%. CN(C)CCO[C@@H]1CC[C@H]2[C@H]1OCCN2C(=O)CCc1ccccc1 gave an INHIBITION of 5.65%. COc1cccc([C@H]2CN(C(C)=O)[C@@H]3CCN(Cc4ccsc4)C[C@H]23)c1 was tested, and the INHIBITION was 63.4%. CCCN1C[C@@H]2CC[C@H]1CN(C(=O)c1ccc(N(C)CCO)cc1)C2 gave an INHIBITION of 43.9%. O=C(c1ccoc1)N1CC[C@H]2C[C@@H](c3nnc(C4CC4)o3)O[C@@H]2C1 showed an INHIBITION of 35.8%. Compound CNS(=O)(=O)c1ccc(CN2CCCN(c3ccccc3)CC2)cc1 has an INHIBITION of 48.2%. Cc1cnn(CC2CCCN2CCc2nc3ccccc3c(=O)[nH]2)c1 (stereo not given) showed an INHIBITION of 61.3%. O=C(C1CCOCC1)N1CCO[C@H]2[C@H](OCc3ccncc3)CC[C@@H]21 was tested, and the INHIBITION was 14.1%. CN(C)c1nc(N2CCCC2)nc2c1CCN(Cc1nccn1C)CC2 showed an INHIBITION of 50.3%. In the case of COCCNc1nc(N2CCOCC2)nc2nccnc12, the INHIBITION is reported as -2.93%. Cc1ccc(-c2nnc(SCC(=O)O)n2-c2ccccc2)cc1 showed an INHIBITION of 5.11%. With CCCSc1ncc(CN(C)CCN2CCCCC2)cn1 the INHIBITION was 32.3%. Work on O=C([C@H]1CCCO1)N1CCCC2(CCN(Cc3ccncc3)C2=O)C1 (stereo not given in full) yielded an INHIBITION of 10.3%. Compound CCn1cc(-c2cc(-c3cc(CC(=O)O)cs3)nc(N)c2C#N)c(C)n1 has an INHIBITION of 37.6%. CCC(C)(CC(=O)OC)NCc1cc(C)on1 (stereo not given) showed an INHIBITION of 56.6%. In the case of Cc1nc2cc(=O)[nH]n2c(C)c1CC(=O)Nc1cnn(C(C)(C)C)c1, the INHIBITION is reported as 49.6%. CCCN(CC)C(=O)c1ncn2c1CN(C)S(=O)(=O)c1ccccc1-2 showed an INHIBITION of -49.7%. With COCCNC(=O)[C@H]1C[C@@H]2CCN(c3ccncn3)C[C@H]2O1 the INHIBITION was 7.53%. In the case of Cc1cnc(N2CCC3(CC2)CC3C(=O)NCC2CC2)nc1 (stereo not given), the INHIBITION is reported as 16.9%. Work on Cc1cccc(S(=O)(=O)N2CCCC3(CCCN3S(C)(=O)=O)C2)c1 (stereo not given) yielded an INHIBITION of -61.6%. In the case of Cc1ccc(-c2cc(C(F)(F)F)nc(N3CCOCC3)n2)s1, the INHIBITION is reported as 29.8%. In the case of CCn1nc(C)c2nc(C(C)C)nc(NCCCO)c21, the INHIBITION is reported as -9.48%. Compound CCO[C@H]1CN(C(=O)c2ccc3c(c2)OCO3)[C@@H]2COC[C@H]12 has an INHIBITION of 57.9%. With COc1cc(CNCc2c(C)nn(C)c2N(C)C)ccn1 the INHIBITION was 42.6%. In the case of NC(=O)C1CCCN(Cc2ccc(C(=O)Nc3cnns3)cc2)C1 (stereo not given), the INHIBITION is reported as 40.15%. For CN1CCOC(CNCc2c(Cl)nc3ccccn23)C1 (stereo not given), the INHIBITION was -2.43%. With Cc1nccc(N2CCCC(C)(c3[nH]ncc3C(N)=O)C2)n1 (stereo not given) the INHIBITION was -7.66%. With Cc1cc(C(=O)N2CCc3nc(C4CCCN4)ncc3C2)cs1 (stereo not given) the INHIBITION was -16.5%. Cc1nn(C)c(C)c1NC(=O)c1cccc(CN2CCS(=O)(=O)CC2)c1 showed an INHIBITION of 44.4%. Compound CNC(=O)Cc1csc(NC(=O)C2CSCCC(=O)N2)n1 (stereo not given) has an INHIBITION of 50.2%. Compound O=C(NCC1CCC(c2nnc(-c3cccnc3)o2)CC1)C1CC1 (stereo not given) has an INHIBITION of 50.8%. Cc1c(C(=O)N2CCN(c3ccccn3)CC2)n(C)c2ccc(Cl)cc12 gave an INHIBITION of 34%. With O=C(O)CCc1ccc(S(=O)(=O)Nc2cnn(CC(F)(F)F)c2)cc1 the INHIBITION was 28.1%. O=C(Cc1ccccc1)N1CC[C@H]2[C@@H]1CCC(=O)N2Cc1ccncc1 showed an INHIBITION of 3.25%. Cn1cc(CN(C(=O)c2ccc(O)c(Cl)c2)C2CC2)cn1 showed an INHIBITION of 21.3%. In the case of O=C(NCCN1CCCCCC1)c1n[nH]c(=O)c2ccccc12, the INHIBITION is reported as 4.71%. For Cc1cc(C)c(CNC(=O)NCC2CCCOC2)c(=O)[nH]1 (stereo not given), the INHIBITION was 27.5%. CCCC(=O)N1CCCCC1C(=O)Nc1ccc(-c2nnc[nH]2)cc1 (stereo not given) showed an INHIBITION of 16.8%. O=C(Nc1ccc(N2CCOCC2)nc1)N1CCc2sccc2C1 was tested, and the INHIBITION was -17.9%. CCN1CC(CN(C)c2cc(C)nc(N)n2)Oc2ccccc21 (stereo not given) showed an INHIBITION of 82.4%. Compound COc1ccc(OCCN2CCC(c3ccnn3CCO)CC2)cc1 has an INHIBITION of 11.4%. In the case of Cc1nc(C2CCCN2C(=O)CCn2cncn2)no1 (stereo not given), the INHIBITION is reported as -85%. CC(C)c1nc(CN2CCCN(Cc3nccn3C)CC2)no1 gave an INHIBITION of -23.8%. COc1ccc(C(=O)CCC(=O)NCc2c(C)noc2C)cc1F was tested, and the INHIBITION was 64.1%. In the case of CN(C)C(=O)[C@@H]1CCO[C@@H]2CCN(Cc3ccc4c(c3)OCO4)C[C@@H]21, the INHIBITION is reported as 10.8%.
